USP8 block: blocks human USP8 ubiquitin-rhodamine cleavage; purified USP8, Ub-rhodamine cleavage fluorescence, 30 min; inhibition, % at 20 µM; 47,000 tested, 4.2% active; AID 1645853
USP30 inh: blocks human USP30 ubiquitin-rhodamine cleavage; Q70CQ3; purified USP30, Ub-rhodamine cleavage fluorescence; inhibition, % at 25 µM; 47,000 tested, 5.3% active; AID 1645860
UCHL1 inh: human UCHL1 deubiquitinase inhibition; P09936; purified UCHL1, Ub-rhodamine cleavage fluorescence; inhibition, % at 20 µM; 47,000 tested, 0.2% active; AID 1645859
USP17 block: blocks human USP17 ubiquitin-rhodamine cleavage; purified USP17, Ub-rhodamine cleavage fluorescence, 3 h; inhibition, % at 50 µM; 47,000 tested, 6.5% active; AID 1645855
USP10 inh: blocks human USP10 ubiquitin-rhodamine cleavage; Q14694; AID 1645856; 47,000 tested, 1.1% active; inhibition, % at 20 µM; purified USP10, Ub-rhodamine fluorescence, 60 min
USP7 inh: inhibitors of human USP7 deubiquitinase. purified USP7, Ub-rhodamine cleavage fluorescence. inhibition, % at 20 µM. 47,000 tested, 0.3% active
Numbers without * were called inactive; i = inactive; . = no result given. Rows were chosen to be rich in hits. Some 12% of all compounds tested hit in one or more screens of this group. Rule as the data show it: active = inhibition above about 30%; inactive = the rest.

SMILES	USP8 block	USP30 inh	UCHL1 inh	USP17 block	USP10 inh	USP7 inh
O=C(Nc1ccccc1Cl)c1ccc(F)c(S(=O)(=O)N2CCCc3ccccc32)c1	17.8	-116.1	6.2	-3.1	-4.1	11.6
COCCCNC(=O)c1ccc(Cn2c(=O)c3ccccc3n(CC(=O)c3ccccc3)c2=O)cc1	5.0	8.8	0.5	1.6	-1.1	4.4
COc1ccc(C)cc1S(=O)(=O)NNc1nc(C)cc(C)n1	76.4*	7.3	0.0	33.7*	1.9	4.8
O=C(Nc1ccc(N2CCOCC2)cc1)c1ccc(-c2ccc(N3CCCC3)nn2)cc1	23.4	-19.9	-10.5	51.2*	-10.8	-3.8
CC(C)CN1C[C@@H]2C(=O)N(C)C3(CCN(C(=O)Cc4ccccc4)CC3)[C@@H]2C1	-20.7	-0.3	1.8	-12.7	-0.7	-0.4
CCOC(=O)c1noc2nc(C)nc(NCc3ccc(OC)cc3)c12	40.4*	-11.4	0.1	.	3.2	-0.3
O=C(NCCc1nc2ccccc2n1CCCOc1ccccc1Cl)C1CCCCC1	74.3*	79.1*	-4.3	82.7*	30.8*	-4.8
COc1ccc(-n2nnc3c(SCC(=O)Nc4cc(C)on4)ncnc32)cc1	4.6	-45.2	3.2	57.2*	12.0	3.8
CCCCCn1c(SCC(=O)CC(=O)OCC)nc2cc(C(=O)NCc3ccco3)ccc2c1=O	63.4*	-100.7	-5.6	34.2*	7.1	-4.2
c1ccc(-n2ncc3c(NCC4CCCO4)ncnc32)cc1 (centres undefined)	15.8	30.7*	0.3	15.3	1.0	1.9
COC[C@H]1CCCN1C(=O)CC[C@H]1CNC(=O)[C@@H]2[C@@H](CCN2Cc2csnn2)N1C	30.6*	-18.8	5.7	-51.2	2.7	-5.2
CC(=O)N1CCCC(c2nc(C)cc(-c3ccccc3C(=O)O)n2)C1 (centres undefined)	-23.3	0.7	-3.8	-3.9	-3.3	-0.8
Cc1ccc(C(=O)N2CCCCC2c2nc(-c3ccncc3)no2)s1 (centres undefined)	1.5	0.0	0.1	6.2	1.1	-0.2
COc1cc(-c2nc(CC(=O)NCCc3c[nH]c4ccccc34)cs2)cc(OC)c1OC	10.8	8.9	9.4	7.7	-3.4	10.8
CCc1ccc(CN2CC[C@@H]3CN(c4ncccn4)CCO[C@@H]3C2)o1	-9.1	.	-3.5	-13.6	-1.7	-0.9
Cn1c(=O)c(C2CCCCC2O)nc2c(OCc3ccccc3)nc(N)nc21 (centres undefined)	8.9	-45.7	1.4	41.7*	-3.9	5.2
Cc1cccc(NC(=O)Cn2c(C)nc3c(c2=O)CCN(Cc2ccccc2)C3)c1C	13.9	-1.9	-2.0	30.0*	-9.3	-7.0
O=C(Nc1ccccc1)C1CCN(S(=O)(=O)c2cccc3cnccc23)CC1	-34.5	-9.1	-2.8	18.7	2.2	-1.2
Cc1ccc(CNS(=O)(=O)c2cc(-c3[nH]ncc3C(=O)N(C)C)oc2C)cc1	-6.0	-8.9	-2.1	-3.6	-1.8	1.4
O=C1CN(C(=O)COC(=O)CCCN2C(=O)c3cccc4cccc(c34)C2=O)c2ccccc2N1	3.6	48.7*	5.8	61.6*	5.2	4.0
Cc1noc(-c2ccc(-n3ncc(C(=O)NCc4ccccc4F)c3C)nc2)n1	17.6	43.1*	1.5	40.5*	0.2	1.4
Cc1cccc(-c2nc(C(N)=O)c3[nH]c(=O)n(-c4ccccc4)c3n2)c1	74.8*	-75.6	-6.6	8.4	-3.4	0.0
COc1ccc(CCNC(=O)CCCn2c(SCC(=O)NCc3ccco3)nc3ccccc3c2=O)cc1OC	-5.9	40.6*	-1.2	32.7*	5.0	-5.4
O=S(=O)(O)c1ccc(Cc2ncc(C(F)(F)F)cc2Cl)s1	0.5	15.8	1.1	0.3	1.9	1.3
Fc1cnc(N2CCC3(CC2)CCn2c(-c4ccccc4)cnc23)nc1	-1.2	-0.4	0.7	-20.5	0.2	-0.4
SMILES	USP8 block	USP30 inh	UCHL1 inh	USP17 block	USP10 inh	USP7 inh
Cc1ccc(-n2cc(C(=O)NCCCc3ccccc3)nn2)cc1	78.4*	48.8*	7.2	27.7	23.8	24.8
Cc1ccc(-n2ncc(C(=O)NCc3cccnc3)c2C2CCNCC2)cc1	-93.6	-18.1	-6.4	-22.6	-2.6	-0.7
COCCn1cnc2c(-c3ccccc3)cn(CC(=O)Nc3ccc4c(c3)OCO4)c2c1=O	3.2	0.8	2.9	39.6*	-2.1	-3.8
Cc1ccc(C)c(OCCCn2c(CCNC(=O)C3CCCCC3)nc3ccccc32)c1	6.8	14.1	12.4	8.6	12.1	-6.1
c1csc(-c2nc(NC3CCCCC3)c3ccccc3n2)c1	0.2	-3.8	4.7	13.3	2.9	0.9
COc1ccc(C(=O)Nc2sc3c(c2C(=O)NCc2cccnc2)CCCC3)cc1	25.9	13.9	1.1	66.5*	-14.9	0.1
COCCOc1ccc(C(=O)N[C@H](C)c2nc3cc(-c4ccccc4F)ncn3n2)cc1	2.9	8.4	-1.0	0.3	4.7	0.5
Cc1ccc(-n2c(=O)c3ccccc3n(Cc3c(F)cccc3Cl)c2=O)cc1	13.2	-0.2	-0.5	61.8*	3.3	2.8
CCOC(=O)C1C(=O)NC(c2ccccc2)=NC1c1c(F)cccc1Cl (centres undefined)	4.2	13.4	1.9	-0.2	1.8	4.2
Cc1cc(NC(=O)CSc2nnc(COc3ccc(Cl)cc3)o2)no1	-5.0	-14.8	-7.5	2.9	7.4	-3.8
Cc1ccc2c(Nc3ccc(CC(=O)O)cc3)c(C(=O)N3CCCC3)cnc2n1	-121.5	i	-15.6	-170.5	-6.0	-12.6
O=C(C1CCCC1)N1Cc2ccccc2CC2(CCCN2CC2CCOCC2)C1 (centres undefined)	-160.9	-443.6	-40.6	-135.6	-6.0	-44.6
CC(=O)N1CCc2cc(S(=O)(=O)NC(CC(C)C)C(=O)N3CCC(Cc4ccccc4)CC3)ccc21 (centres undefined)	3.1	-1.4	4.9	-1.4	2.3	7.3
COc1ccc(CC(=O)N2CC(=O)Nc3ccc(Br)cc3C2c2ccccc2)cc1OC (centres undefined)	15.6	-32.0	2.1	5.8	-0.9	-0.5
CCC(Cc1ccccc1)N=C1NS(=O)(=O)C(c2ccc(C)cc2)=C1C (centres undefined)	2.4	23.3	6.7	11.2	8.9	10.1
Cc1ccc(CN2CCCn3nc(C(=O)NCc4ccc(F)cc4)cc3C2=O)cc1	-2.6	55.5*	1.3	37.8*	1.6	1.3
CCOC(=O)c1ccc(S(=O)(=O)N2CCC(C(=O)OC(C)C(=O)Nc3cccc([N+](=O)[O-])c3)CC2)cc1 (centres undefined)	-58.9	82.7*	5.4	7.5	23.2	3.7
CCOC(=O)c1cnc(C(F)(F)F)nc1Sc1n[nH]c(-c2cccs2)n1	9.4	4.7	-2.4	85.8*	-1.7	6.5
COc1c(C)cccc1C(=O)Nc1ccc(-c2nc3ccccc3[nH]2)cc1	0.0	-21.0	-7.4	3.3	-1.7	-0.1
O=C(CCCn1c(=O)c2ccccc2n(CC(=O)N2CCN(c3ccccc3)CC2)c1=O)NCc1ccco1	35.8*	-18.4	3.9	.	-1.2	-2.6
COc1ccc(Oc2nc(F)c(Cl)c3c2N(CC2CCCO2)CCS3(=O)=O)cc1 (centres undefined)	68.9*	-51.3	5.5	33.1*	4.9	-24.7
COC(=O)c1ccccc1NC(=O)c1sccc1Oc1ccc(F)cc1[N+](=O)[O-]	12.3	19.1	5.9	12.1	2.4	9.9

Compound activity (PubChem BioAssay)
